Laboratory results: PubChem BioAssay (EPA / NIEHS)
Results filed as inconclusive are left out. Active and inactive are the calls of the source. How the source made its calls: active means hit-call score of the fitted dose curve at least 0.9, where 1 is the maximum; inconclusive means response in the unintended direction; inactive means score below 0.9.

Molecular target: Hepatocyte nuclear factor 4-alpha (Homo sapiens) (UniProt P41235)
Assay: ATG_HNF4a_TRANS: Attagene TRANS-FACTORIAL HepG2 Assay for human Hepatocyte Nuclear Factor 4 alpha (HNF4a) (AID 2282982)
Settings: HepG2 HNF4a transactivation reporter, mRNA readout
Description: ATG_TRANS is a cell-based, multiplexed-readout assay that uses HepG2, a human liver cell line, with measurements taken at 24 hours after chemical dosing in a 24-well plate.ATG_HNF4a_TRANS is one of 30 assay component(s) measured or calculated from the ATG_TRANS assay. It is designed to make measurements of mRNA induction, a form of inducible reporter, as detected with fluorescence intensity signals by Reverse transcription polymerase chain reaction (RT-PCR) and Capillary electrophoresis technology.Data from the assay component ATG_HNF4a_TRANS was analyzed into 1 assay endpoint. This assay endpoint, ATG_HNF4a_TRANS, was analyzed in the positive analysis fitting direction relative to DMSO as the negative control and baseline of activity. Using a type of inducible reporter, measures of mRNA for gain-of-signal activity can be used to understand the reporter gene at the transcription factor-level as they relate to the gene HNF4A. Furthermore, this assay endpoint can be referred to as a primary readout, because this assay has produced multiple assay endpoints where this one serves a reporter gene function. To generalize the intended target to other relatable targets, this assay endpoint is annotated to the nuclear receptor intended target family, where the subfamily is orphan.
Human liver HepG2 cells are transiently transfected with multiple reporter transcription units (MRTUs) in 6-well plates using FuGene 6 reagent (Roche; 3 ml FuGene/1 mg DNA). The MRTU constructs are regulated by a cis-regulating element (promoter). […] A major difference between the CIS and TRANS system is that in CIS activities of endogenous TFs are measured, whereas the TRANS assay evaluates changes in activities of exogenous, chimeric NR-Gal4 proteins. […] At the end of 24 hour incubation, total RNA was isolated using TriZol reagent (Invitrogen). The isolated RNA is then reverse-transcribed using oligo(dT) primer and Mo-MLV reverse transcriptase (Invitrogen) with DNAse I (Ambion) treatment for 30 min. The one-tenth of the produced cDNA was amplified by PCR using Taq DNA polymerase (Invitrogen) and two reporter sequence-specific primers. The PCR products were fluorescently labeled by primer extension with 6-arboxyfluorescein (6-FAM) 5'-labeled reporter sequence-specific primer (2 min at 95 C, 20 s at 68 C and 10 min at 72 C) and these products were digested with 5U of HpaI (New England Biolabs) for 2h at 37 C. The fragments were purified using Qiaquick PCR columns (Qiagen), analyzed on an ABI 3130xL genetic analyzer (Applied Biosystems) with peak positions identified by using a set of X-rhodamine (ROX)-labeled MapMarker1000 molecular weight standards (BioVentures). The raw capillary electrophoresis data was processed using Attagraph software (Attagene).

Chain of Hepatocyte nuclear factor 4-alpha (Homo sapiens) (P41235 whole entry, looked up): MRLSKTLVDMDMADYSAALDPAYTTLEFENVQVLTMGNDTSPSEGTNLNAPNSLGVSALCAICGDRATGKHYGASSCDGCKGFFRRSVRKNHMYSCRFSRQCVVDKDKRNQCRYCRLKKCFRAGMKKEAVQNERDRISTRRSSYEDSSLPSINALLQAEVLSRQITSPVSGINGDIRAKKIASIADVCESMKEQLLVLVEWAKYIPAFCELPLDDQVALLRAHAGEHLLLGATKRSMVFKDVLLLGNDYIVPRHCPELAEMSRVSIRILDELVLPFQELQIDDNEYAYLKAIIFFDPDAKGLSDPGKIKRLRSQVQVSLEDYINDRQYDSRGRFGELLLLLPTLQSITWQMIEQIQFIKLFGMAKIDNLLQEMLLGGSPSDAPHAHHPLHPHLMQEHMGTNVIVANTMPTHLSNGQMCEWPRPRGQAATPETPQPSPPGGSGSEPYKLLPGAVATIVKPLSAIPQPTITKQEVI

Structure (SMILES) | outcome | AC50
CCCC(=O)OCc1ccccc1 | inactive | –
C(=CC=Nc1ccccc1)C=CNc1ccccc1 | inactive | –
S=C(NC1CCCCC1)NC1CCCCC1 | inactive | –
C[C@]12CCC(=O)C=C1CC[C@@H]1[C@@H]2C(=O)C[C@@]2(C)[C@H]1CC[C@]2(O)C(=O)CO | inactive | –
C1=Cc2ccccc2C1 | inactive | –
Cn1c(=O)[nH]c2ncn(C)c2c1=O | inactive | –
C=C(C)C(=O)OCCO | inactive | –
COc1ccc(C(Cl)=C(c2ccc(OC)cc2)c2ccc(OC)cc2)cc1 | inactive | –
COC=O | inactive | –
C1CN(SSN2CCOCC2)CCO1 | inactive | –
Cc1cccc(N)n1 | inactive | –
CC(C)c1ccc2cc(C(C)C)ccc2c1 | inactive | –
CCCCCCCC[N+](C)(CCCCCCCC)CCCCCCCC | inactive | –
O=C(c1ccccc1)C1CCC1 | inactive | –
CC1=CC[C@H](C(C)C)C=C1 | inactive | –
Cc1ccc(OC(=O)CC(C)C)cc1 | inactive | –
CCOC(=O)CC | inactive | –
CCO[Si](CCCN=C=O)(OCC)OCC | inactive | –
O=C(c1ccccc1)c1ccc(O)c(O)c1O | inactive | –
CCCCCCCCCCCCCCCC[N+](C)(C)CC | – | 11 µM (active)

Structure (SMILES) | outcome | AC50
NNC(=O)c1cccc(C(=O)NN)c1 | inactive | –
c1ccc2c(c1)ccc1cc3c(ccc4ccccc43)cc12 | inactive | –
O=P(O)(O)Oc1ccccc1 | inactive | –
O=C1CCCC(=O)O1 | inactive | –
O=c1cc(-c2ccccc2)oc2ccccc12 | inactive | –
Cc1oncc1C(=O)Nc1ccc(C(F)(F)F)cc1 | inactive | –
[Cl][In]([Cl])[Cl] | inactive | –
NC(=O)NNC(N)=O | inactive | –
CCCCCCCCCCOC(C)=O | inactive | –
CC(C)(C)c1ccc(N)cc1 | inactive | –
Cc1ccc(N)c([N+](=O)[O-])c1 | inactive | –
C=CCCCCCCCCC(=O)OCCCC | inactive | –
CC(C)=CC1CC(C)CCO1 (stereo not given) | inactive | –
CCCCCCOc1cc(C)c(O)c(C)c1C | inactive | –
COCCCOCCCOC | inactive | –
COCc1c(C(C)C)nc(C(C)C)c(/C=C/[C@@H](O)C[C@@H](O)CC(=O)O)c1-c1ccc(F)cc1 | inactive | –
C=C[Si](C)(C)O[Si](C)(C)C=C | inactive | –
C#CC1(O)CC[C@H]2[C@@H]3CCC4=CCCC[C@@H]4[C@H]3CC[C@@]21C (stereo not given in full) | inactive | –
O=c1c2ccccc2oc2ccccc12 | inactive | –
OCCc1ccncc1 | inactive | –
